Measurements reported in ChEMBL document CHEMBL1157539, “Thousands of chemical starting points for antimalarial lead identification” (Nature, 2010).

system: Plasmodium falciparum; assay: GSK_TCMDC: Inhibition of Plasmodium falciparum 3D7 in whole red blood cells, using parasite LDH activity as an index of growth. Test compounds present at 2uM; format: functional

| SMILES | Inhibition [%] |
| --- | --- |
| COc1ccc(CCNc2ccnc3cc(Cl)ccc23)cc1OC.Cl | 100 |
| CCCCCN1CCCCC(NS(=O)(=O)c2ccc(C(=O)Nc3cccc(C(F)(F)F)c3)cc2)C1.O=C(O)C(F)(F)F (centres undefined) | 93 |
| Cc1nn(CC(C)C)c2sc(C(=O)N3CCN(S(=O)(=O)c4ccc(C#N)cc4)CC3)cc12 | 99 |
| O=C(N[C@@H](CC1CCCCC1)C(=O)NC1CCCc2ccccc21)c1ccc(O)c(-c2cccc(C(F)(F)F)c2)c1 (some centres undefined) | 100 |
| Cc1nnc2c(NC(=O)/C=C/c3ccc(OC(F)(F)F)cc3)cc3cc(Cl)ccc3n12 | 94 |
| Cc1ccc(F)cc1S(=O)(=O)N1CCCCC(c2ccc(C(F)(F)F)cc2)=N1 | 82 |
| Cl.O=C(Nc1cccc(Cl)c1)OC1CCCN2CCCCC12 (centres undefined) | 85 |
| CCCCCN1CCCC1CNS(=O)(=O)c1cccc(C(=O)Nc2cccc(C(F)(F)F)c2)c1.O=C(O)C(F)(F)F (centres undefined) | 96 |
| Cc1ccc(NC(=O)Cc2noc(CC3CCCN3C(=O)N[C@@H](C)c3ccccc3)n2)cc1 (some centres undefined) | 95 |
| CC1SC(=S)NC1C(=O)O (centres undefined) | 94 |
| CCCCN(CCCC)CCCCCCNc1c2ccccc2nc2ccccc12.Cl | 95 |
| NS(=O)(=O)c1cccc(Nc2nc(N[C@@H]3CCNC3)nc3cc[nH]c(=O)c23)c1.O=C(O)C(F)(F)F | 99 |
| COc1ccc2ccccc2c1CNCCCCCCNCc1c(OC)ccc2ccccc12.Cl | 100 |
| CC(C)COc1ccc(Cl)cc1Cc1ccc(-c2nc3cc(CCN4CCCC4)ccc3[nH]2)o1.Cl | 100 |
